Results filed as inconclusive are left out. The source made the active and inactive calls. The call rests on the fitted dose curve; in most records, active means well fitted curve in the direction sought with a large enough effect; inconclusive means small, poorly fitted or top-dose-only effect, or another doubt; inactive means no such curve, though single readings can be large; an effect the other way counts as inactive or inconclusive.
Assays:
[1] = Cellular Toxicity (caspase-3) HepG2 (AID 654);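 further: cells exposed to compound for 16 hours before reading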
Summary of the method: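 qHTS, HepG2, 1500 cells/well, complete medium; cpd 16 h 37 °C; Caspase-Glo 3/7, 20 min RT; lum. Norm: DMSO vs 100 uM tamoxifen; AC50 Hill fit.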

[2] = Cellular Toxicity (caspase-3) Jurkat (AID 655);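 further: cells exposed to compound for 16 h at 37 °C before reading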
Summary of the method: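 Jurkat cells (5000/well) in complete medium were treated with compounds for 16 hr at 37 °C, then Caspase-Glo 3/7 luminescence was read after 20 min at room temperature. Data normalized to DMSO (basal) and 100 uM tamoxifen (100%); AC50 from Hill fit.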

[3] = Cellular Toxicity (caspase-3) HUV-EC-C (AID 656)
Summary of the method: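 HUV-EC-C endothelial cells, 1000/well, were pre-incubated 5 hr at 37°C, then exposed to compounds for 16 hr at 37°C. Caspase-Glo 3/7 luminescence was read after 20 min at room temperature. AC50 came from Hill fits, normalized to DMSO and 100 uM tamoxifen.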

[4] = Cellular Toxicity (caspase-3) SHSY5Y (AID 657)
Summary of the method: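 SH-SY5Y human neuroblastoma cells (1500/well) were treated with compounds for 16 h at 37 °C, then Caspase-Glo 3/7 luminescence was read after 1 h at room temperature. Data normalized to DMSO and 10 uM staurosporine; AC50 from Hill fits.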

[5] = Cellular Toxicity (caspase-3) BJ (AID 658)
Summary of the method: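 Readout: Caspase-Glo 3/7 luminescence increase in BJ cells after 16 hr treatment at 37 °C. Staurosporine and tamoxifen served as positive controls; AC50 values came from Hill modelling of data normalized to DMSO and 10 uM staurosporine.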

[6] = Cellular Toxicity (caspase-3) MRC-5 (AID 659)
Summary of the method: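 Concentration-dependent caspase 3/7 activation is measured in human normal lung fibroblasts (MRC-5) following 16-hour treatment. AC50 values come from standard Hill-equation modeling of luminescence normalized to DMSO and 10 uM staurosporine.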

[7] = Cellular Toxicity (caspase-3) Mesangial (AID 660);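 further: combined caspase 3 and 7 activity read by Caspase-Glo luminescence; cells exposed to compound for 16 h before the caspase read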
Summary of the method: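 Concentration-response qHTS: compound-induced rise in caspase 3/7 luminescence in human mesangial cells after 16 h, normalized to DMSO and 100 uM tamoxifen controls.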

[8] = Cellular Toxicity (caspase-3) SK-N-SH (AID 661)
Summary of the method: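 Caspase 3/7 activation is measured as a luminescence increase from aminoluciferin released by substrate cleavage in SK-N-SH cells after 16 hr compound treatment; values are AC50 from concentration-response curves.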

[9] = Cellular Toxicity (caspase-3) H-4-II-E (AID 663);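 further: cells exposed to compound for 16 hr before readout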
Summary of the method: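 Apoptosis induction is scored as increased luminescence from caspase 3/7 substrate cleavage in rat hepatoma H-4-II-E cells exposed to compound for 16 hr. Activity is scaled between DMSO and 100 uM tamoxifen.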

[10] = Cellular Toxicity (caspase-3) Hek293 (AID 664);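 further: cells exposed to compound for 16 h at 37 °C before readout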
Summary of the method: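 Activation of caspase-3/7 is measured as increased luminescence from cleaved peptide-aminoluciferin substrate in HEK293 cells treated 16 hours at 37 °C. AC50 values come from Hill-equation fits of concentration-response data.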

[11] = Cellular Toxicity (caspase-3) NIH 3T3 (AID 666);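 further: caspase signal read after 16 h compound exposure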
Summary of the method: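 Concentration-response qHTS in NIH 3T3 mouse fibroblasts scores caspase-3/7 activation as rising luminescence after 16 hr compound exposure. Signals are scaled between DMSO-only and 100 uM tamoxifen.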

[12] = Cellular Toxicity (caspase-3) Renal Proximal Tubule (AID 667);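 further: cells exposed to compound for 16 hours at 37 °C before detection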
Summary of the method: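 Primary rat proximal tubule cells, 1000/well, 5 h plating at 37 °C, then compound 16 h at 37 °C. Caspase-Glo 3/7 reagent, 1 h RT, luminescence. Normalized to DMSO (basal) and 10 uM staurosporine (100%); Hill-fit AC50.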

[13] = target: Cytochrome P450 3A4 (Homo sapiens) (UniProt P08684); assay: qHTS Assay for Inhibitors and Substrates of Cytochrome P450 3A4 (AID 884); further: series mostly up to about 57 µM; nearly all actives have a fitted effect of over 50% in size
Summary of the method: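 20 nM human CYP3A4 with 25 uM Luciferin-PPXE (at KM) in 200 mM KPO4, preincubated 10 min with compound; NADPH regeneration started a 60 min RT reaction. Luciferin detected by luminescence, normalized to 57 uM ketoconazole as full inhibition.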

[14] = Confirmation and Secondary Assay for Modulators of Hemoglobin Beta Chain Splicing at IVS2 654 locus (AID 910);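 further: HeLa cells stably carrying EGFP split by mutant beta-globin IVS2-654 intron; per-well total GFP intensity by laser scanning cytometry after 2-day treatment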
Summary of the method: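 Readout: per-well total peak green fluorescence (488 nm ex, 500–520 nm em) from objects 5–250 µm, reflecting correct splicing of an EGFP-654 reporter. Compounds were applied for 2 days at 37 °C to overnight-plated HeLa EGFP-654 cells; controls were DMSO and 500 nM IVS2-654 PNA.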

[15] = target: Cytochrome P450 3A4 (Homo sapiens) (UniProt P08684); assay: qHTS Assay for Activators of Cytochrome P450 3A4 (AID 885); further: nearly all actives have a fitted effect of over 65% in size
Summary of the method: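 Steps: enzyme/substrate mix dispensed; compound added, 10 min RT; NADPH regeneration solution added, 60 min RT; luciferin detection buffer stops reaction; 20 min later luminescence measured.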

[16] = target: Cytochrome P450 2C9 (Homo sapiens) (UniProt P11712); assay: qHTS Assay for Inhibitors and Substrates of Cytochrome P450 2C9 (AID 883); further: nearly all actives have a fitted effect of over 60% in size
Summary of the method: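 Inhibition of CYP2C9 is scored as loss of luminescence, with 57uM sulphaphenazole defining 100% inhibition. Substrate Luciferin-H is used at 100uM, equal to its KM; enzyme at 10nM in 25mM KPO4, 60 min at 37C with NADPH regeneration.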

[17] = target: Cytochrome P450 2D6 (Homo sapiens) (UniProt P10635); assay: qHTS Assay for Inhibitors and Substrates of Cytochrome P450 2D6 (AID 891);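 further: luciferin methyl ether substrate demethylated by CYP2D6 with NADPH regeneration; nearly all actives have a fitted effect of over 60% in size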
Summary of the method: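 Human CYP2D6 (5 nM) with 30 uM Luciferin-ME EGE (at Km) in 100 mM KPO4, compound preincubated 10 min, then NADPH regeneration system for 60 min at room temperature. Luciferin read by luminescence; normalized to 1.43 uM quinidine.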

[18] = target: Cytochrome P450 2C19 (Homo sapiens) (UniProt P33261); assay: qHTS Assay for Inhibitors and Substrates of Cytochrome P450 2C19 (AID 899); further: nearly all actives have a fitted effect of over 60% in size
Summary of the method: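 5nM enzyme + 10uM Luciferin-H EGE (=KM), 50mM KPO4; cpd pin-transferred, 10 min 37C; NADPH regen, 60 min 37C; stopped w/ luciferin detection reagent, 20 min; luminescence. Normalized to 57uM ketoconazole (AC100).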

Measured: Potency

Chain of Cytochrome P450 3A4 (Homo sapiens) (P08684 whole entry, looked up): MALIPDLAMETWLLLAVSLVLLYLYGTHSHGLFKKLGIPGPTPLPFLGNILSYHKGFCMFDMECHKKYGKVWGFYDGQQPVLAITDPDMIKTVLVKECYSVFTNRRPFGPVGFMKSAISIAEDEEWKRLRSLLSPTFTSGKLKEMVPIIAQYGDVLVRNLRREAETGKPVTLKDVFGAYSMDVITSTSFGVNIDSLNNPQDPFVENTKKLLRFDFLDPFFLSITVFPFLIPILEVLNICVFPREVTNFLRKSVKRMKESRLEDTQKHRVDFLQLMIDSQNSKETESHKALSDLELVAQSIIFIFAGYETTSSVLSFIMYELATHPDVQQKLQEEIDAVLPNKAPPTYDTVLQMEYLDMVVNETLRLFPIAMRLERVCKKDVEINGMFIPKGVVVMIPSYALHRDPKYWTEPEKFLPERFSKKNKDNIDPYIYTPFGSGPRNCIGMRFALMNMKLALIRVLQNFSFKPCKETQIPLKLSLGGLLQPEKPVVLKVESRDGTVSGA
Chain of Cytochrome P450 2C9 (Homo sapiens) (P11712 whole entry, looked up): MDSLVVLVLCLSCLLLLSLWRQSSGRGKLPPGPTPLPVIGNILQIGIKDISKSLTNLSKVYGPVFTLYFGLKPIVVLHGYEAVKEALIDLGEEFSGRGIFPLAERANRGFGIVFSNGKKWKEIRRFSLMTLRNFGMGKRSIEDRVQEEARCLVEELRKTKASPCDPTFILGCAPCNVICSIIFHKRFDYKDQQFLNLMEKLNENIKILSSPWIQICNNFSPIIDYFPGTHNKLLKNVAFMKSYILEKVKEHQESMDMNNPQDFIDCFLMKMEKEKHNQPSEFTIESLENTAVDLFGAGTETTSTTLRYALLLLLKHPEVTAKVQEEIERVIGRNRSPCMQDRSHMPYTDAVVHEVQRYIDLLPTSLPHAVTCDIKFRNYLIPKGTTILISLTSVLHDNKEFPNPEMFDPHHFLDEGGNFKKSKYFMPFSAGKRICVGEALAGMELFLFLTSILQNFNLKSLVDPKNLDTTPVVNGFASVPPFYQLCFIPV
Chain of Cytochrome P450 2D6 (Homo sapiens) (P10635 whole entry, looked up): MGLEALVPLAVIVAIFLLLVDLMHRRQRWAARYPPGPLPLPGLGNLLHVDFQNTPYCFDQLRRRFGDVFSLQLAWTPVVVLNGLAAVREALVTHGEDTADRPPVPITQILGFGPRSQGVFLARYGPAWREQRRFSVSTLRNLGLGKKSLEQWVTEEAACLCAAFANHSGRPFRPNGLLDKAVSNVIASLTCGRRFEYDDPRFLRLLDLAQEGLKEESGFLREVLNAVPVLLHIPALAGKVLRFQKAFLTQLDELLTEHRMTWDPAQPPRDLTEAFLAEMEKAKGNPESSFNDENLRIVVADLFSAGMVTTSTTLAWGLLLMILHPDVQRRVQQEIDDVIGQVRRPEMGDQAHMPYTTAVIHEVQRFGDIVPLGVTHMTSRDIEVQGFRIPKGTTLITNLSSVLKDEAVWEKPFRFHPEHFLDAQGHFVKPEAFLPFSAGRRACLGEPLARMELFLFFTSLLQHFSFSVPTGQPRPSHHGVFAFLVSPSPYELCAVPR
Chain of Cytochrome P450 2C19 (Homo sapiens) (P33261 whole entry, looked up): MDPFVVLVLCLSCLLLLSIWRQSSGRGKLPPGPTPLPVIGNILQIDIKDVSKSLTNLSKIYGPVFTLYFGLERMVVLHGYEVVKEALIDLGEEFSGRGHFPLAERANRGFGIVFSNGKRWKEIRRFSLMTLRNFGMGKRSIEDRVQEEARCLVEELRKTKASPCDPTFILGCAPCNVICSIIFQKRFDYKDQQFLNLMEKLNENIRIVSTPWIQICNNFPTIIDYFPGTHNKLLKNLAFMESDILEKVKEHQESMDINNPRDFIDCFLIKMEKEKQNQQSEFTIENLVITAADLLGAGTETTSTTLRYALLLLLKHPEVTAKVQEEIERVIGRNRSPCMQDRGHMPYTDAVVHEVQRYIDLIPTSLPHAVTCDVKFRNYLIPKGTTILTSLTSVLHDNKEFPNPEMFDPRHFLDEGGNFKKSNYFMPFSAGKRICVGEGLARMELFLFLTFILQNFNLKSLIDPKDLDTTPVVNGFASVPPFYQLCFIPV

Cc1cc(O)ccc1Cl
not listed: [15] | [16] | [17] | [18]
inactive: all other assays above

Nc1ccc(Cl)cc1N
not listed: [1] | [2] | [13] | [14] | [16] | [17] | [18]
inactive: all other assays above

O=c1cccc2n1CC1CNC[C@H]2C1
inactive: [16] | [15] | [17] | [18]

Nc1ccc(Sc2ccc(N)cc2)cc1
not listed: [13] | [14] | [15] | [16] | [17] | [18]
inactive: all other assays above

CCCCOC(=O)c1ccccc1C(=O)OCc1ccccc1
not listed: [13] | [14] | [16] | [17] | [18]
inactive: all other assays above

c1cc2ccc3cccc4ccc(c1)c2c34
not listed: [13] | [14] | [16] | [17] | [18]
inactive: all other assays above

COC(C)(C)CCCC(C)C/C=C/C(C)=C/C(=O)OC(C)C (stereo unspecified)
not listed: [13] | [16] | [17] | [18]
inactive: all other assays above

CN(C)[C@@H]1C(=O)C(C(N)=O)=C(O)[C@@]2(O)C(=O)C3=C(O)c4c(O)cccc4[C@@](C)(O)[C@H]3[C@H](O)[C@@H]12
not listed: [14] | [15] | [16] | [17] | [18]
inactive: all other assays above

O=[N+]([O-])c1c2ccccc2cc2ccccc12
not listed: [13] | [14] | [16] | [17] | [18]
inactive: all other assays above

CCOP(=O)(NC(C)C)Oc1ccc(SC)c(C)c1 (stereo unspecified)
not listed: [13] | [14] | [16] | [17] | [18]
inactive: all other assays above

O=C(O)C(Cl)Cl
not listed: [14] | [15] | [16] | [17] | [18]
inactive: all other assays above

Nc1ccc([N+](=O)[O-])cc1
not listed: [14] | [15] | [16] | [17] | [18]
inactive: all other assays above

CC(=O)[O][Hg][c]1ccccc1
not listed: [2] | [13] | [15] | [16] | [17] | [18]
inactive: all other assays above

C1CCC(NC2CCCCC2)CC1
not listed: [14] | [15] | [16] | [17] | [18]
inactive: all other assays above

Clc1cnc(Oc2ccc(Oc3ncc(Cl)cc3Cl)cc2)c(Cl)c1
inactive: [16]

CCOCCOC(C)=O
not listed: [14] | [15] | [16] | [17] | [18]
inactive: all other assays above

O=[N+]([O-])c1c(Cl)c(Cl)cc(Cl)c1Cl
not listed: [14] | [15] | [16] | [17] | [18]
inactive: all other assays above

CC(C)(O)C(=O)Nc1ccc([N+](=O)[O-])c(C(F)(F)F)c1
not listed: [13] | [14] | [16] | [17] | [18]
inactive: all other assays above

Reference: PubChem BioAssay (NCATS)
